Laboratory results taken from PubChem BioAssay.

assay: compound binding in COS7 lysate, probe aLAP1, primary screen, cell lysate, small-molecule microarray (AID 1124); settings: probe aLAP1, fluorescence, higher = more signal;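 note: lysate comes from COS7 cells expressing LAP1 and is applied at 0.3 µg/mL; score merges spot fluorescence near 667 nm with signal-to-noise over triplicate slides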

Row | Compound | composite z-score
1 | [N-]=[N+]=Nc1ccccc1C[C@]1(C(=O)NCC(O)CO)COC(c2ccc(OCCCO)cc2)=N1 (stereo partly drawn) | 0.282
2 | CN(C)CCCCCCNC(=O)[C@@H]1C[C@@H]2C(=O)N3CCC[C@H]3C(=O)N2[C@@H]1c1cccc(OCCO)c1 | 0.87
3 | CCOC(=O)C[C@H]1[C@H](OC(=O)c2cc3ccccc3oc2=O)[C@@H](NC(=O)c2ccccc2)c2cc(OCCCO)ccc2N1C(=O)c1ccccc1 | -0.155
4 | O=C1C2C=CC(C(O)c3cccc(O)c3)N(Nc3ccc([N+](=O)[O-])cc3)C2C(=O)N1c1ccccc1 (stereo not drawn) | 0.153
5 | C=CC[C@@]1(C(=O)NCCCOC)N=C(c2ccc(OCCCO)cc2)O[C@@H]1c1ccccc1 | 0.601
6 | CCCCC(=C=CC[C@H](O)c1ccc(OCCO)cc1)CCO | 0.251
7 | C=C(C(=O)CC[C@H](OC(=O)c1ccccc1-c1ccccc1C(=O)O)c1cccc(OCCO)c1)C(C)C | 0.2
8 | COC(=O)[C@]1(CCS(=O)(=O)c2ccccc2)N=C(c2ccc(OCCCO)cc2)O[C@@H]1c1ccccc1N=[N+]=[N-] | 0.612
9 | C=C(/C(=C/C[C@H](OC(=O)c1ccncc1)c1ccc(CO)o1)c1cnc2ccccc2c1)C(C)C | -0.159
10 | CC[C@@H]1C=C(C(=O)O)[C@H](c2ccc(C#N)cc2)N1S(=O)(=O)c1ccc(C)cc1 | 1.44
11 | CCCCCCCCCCC(O)C1C=CC2C(=O)N(c3ccccc3)C(=O)C2N1Nc1ccc(C#N)cc1 (stereo not drawn) | 0.906
12 | CC[C@@H]1C=C(C(=O)O)[C@H](c2ccccc2)N1S(=O)(=O)c1ccc(C)cc1 | 1.38
13 | O=C1O[C@H](c2ccccc2)[C@H](c2ccccc2)N2[C@H]1[C@@H](C(=O)O)[C@]1(C(=O)Nc3ccc(C#CCCO)cc31)[C@H]2c1ccccc1OCCO | 0.681
